# According to PubChem BioAssay (NCI):
# Compounds without any hit were thinned out: in the full panel of roughly 83,000, 20% have a hit.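 Single-dose data. Exposure time 48 hours. Values below 10 considered active.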 A number with no mark means an inactive call. The source made the active and inactive calls.
# What was measured:
# Assay in all cases: NCI-60 one-dose screen, 48 h (100 = growth as untreated, 0 = no growth, -100 = all killed)
# Conditions in all cases: 10 µM unless noted
# SK-MEL-2 melanoma = test system: SK-MEL-2 melanoma
# EKVX NSCLC = test system: EKVX NSCLC
# SN12C renal = test system: SN12C renal
# UO-31 renal = test system: UO-31 renal
# TK-10 renal = test system: TK-10 renal
# ACHN renal = test system: ACHN renal
# CAKI-1 renal = test system: CAKI-1 renal
# A498 renal = test system: A498 renal
# CCRF-CEM leukemia = test system: CCRF-CEM leukemia
# MOLT-4 leukemia = test system: MOLT-4 leukemia
Structure (SMILES),growth (SK-MEL-2 melanoma),growth (EKVX NSCLC),growth (SN12C renal),growth (UO-31 renal),growth (TK-10 renal),growth (ACHN renal),growth (CAKI-1 renal),growth (A498 renal),growth (CCRF-CEM leukemia),growth (MOLT-4 leukemia)
COC(=O)N/N=C/c1coc2ccc(Cl)cc2c1=O,68.5%,85.4%,88.1%,84.1%,120%,91.6%,81.8%,111%,90.7%,84.2%
O=C(Nc1nc2ccc(OC(F)(F)F)cc2s1)c1ccc(F)cc1,-22.6% (active),15.6%,13.3%,-4.24% (active),21.8%,7.56% (active),6.43% (active),16.4%,32.1%,13.8%
O=C(O)C1CCN(S(=O)(=O)c2ccc(-c3ccccc3)cc2)CC1,5.44% (active),103%,101%,101%,133%,109%,104%,104%,90.1%,107%
COc1ccc2c(c1)CC/C(=C\c1ccc(OCC(=O)Nc3nc4ccccc4s3)cc1)C2=O,63%,95.9%,88.3%,22.2%,112%,97.2%,79.3%,117%,-37% (active),71.2%
C=C(CN1CCc2c([nH]c3ccccc23)C1)c1ccc(C(=O)Nc2ccon2)cc1,75.8%,80.3%,93.8%,30.7%,131%,99%,83.9%,116%,81.2%,77.1%
O=C(C(=O)c1cc(Br)ccc1O)c1cc(Br)ccc1O,28.4%,88.2%,59.4%,24.8%,61.4%,55.8%,50%,93.5%,53.2%,37.6%
O=C(COc1cccc(/C=C2\Cc3ccccc3C2=O)c1)c1ccc(Cl)cc1,72.8%,88.2%,95%,18.5%,163%,154%,104%,90.1%,89.8%,107%
COc1cc(NC(=O)NCc2ccco2)ccc1-c1ccc(NC(=O)NCc2ccco2)cc1OC,76.3%,73%,69.4%,73.4%,37.7%,60.2%,105%,65.8%,61.3%,62.5%
O=C1C=CC(=O)N1c1ccccc1N1C(=O)C=CC1=O,98.6%,115%,97.5%,79.4%,97.3%,88%,85.2%,101%,1.88% (active),99.2%
O=C1NC(=S)S/C1=C\c1cc(Br)ccc1O,100%,107%,102%,67.6%,107%,93.5%,99.5%,76%,79.2%,107%
CCOC(=O)OCC(=O)[C@@]1(O)CC[C@H]2[C@@H]3CCC4=CC(=O)CC[C@]4(C)[C@H]3[C@@H](O)C[C@@]21C,102%,85.4%,87.2%,76.2%,96.4%,99.3%,90.9%,98.8%,84.6%,93.2%
O=CNc1ccc2c(c1)Cc1cc([N+](=O)[O-])ccc1-2,19.2%,36%,38.9%,33.3%,37.6%,56.6%,29.9%,39.2%,20.9%,29.7%
O=C1C=CC(=O)N1c1ccccn1,109%,118%,96.2%,97.1%,113%,97.4%,104%,95.8%,105%,66.6%
O=c1oc2c(cc1-c1ccc([N+](=O)[O-])cc1)C(O)Oc1ccccc1-2 (stereo not given),71.6%,80.7%,98.4%,74.5%,95.8%,103%,78.2%,84.8%,62.5%,63.6%
O=C(O)c1ccc(CNS(=O)(=O)c2ccc3ccccc3c2)cc1,0.434% (active),111%,100%,94.7%,109%,101%,112%,102%,117%,84.1%
O=Nc1c2cccnc2n2nnc3ccc(Cl)cc3c12,57.1%,77.4%,56.5%,-37.4% (active),16.5%,-49.8% (active),5.93% (active),88.3%,-60.5% (active),-54.3% (active)
O=C(c1ccc(N2CCOCC2)cc1[N+](=O)[O-])N1CCOCC1,17.9%,18.9%,145%,99.4%,116%,100%,20.1%,104%,104%,116%
COc1ccc(C(=O)COc2cccc(/C=C3\COc4ccc5ccccc5c4C3=O)c2)cc1,52.6%,45.4%,68.6%,-29.5% (active),125%,143%,71.9%,88.8%,13.3%,44.4%
Nc1ccc(N=Nc2ccccc2)cc1[N+](=O)[O-],87.2%,75.2%,84.6%,45.9%,82.8%,89.9%,66%,109%,97.7%,74.1%
Cc1cccc2nnc(-c3ccccc3)n12,99.1%,103%,93.7%,85.1%,98.1%,105%,105%,96%,99.3%,93.2%
COc1cc(/C=N/NC(=O)c2ccc(C(F)(F)F)nc2Nc2cc(Cl)ccc2C)cc(OC)c1OC,88.8%,93.6%,93.9%,103%,119%,104%,77.5%,100%,51.5%,61.8%
COc1ccc2c(c1)CC[C@@H]1[C@@H]2CC[C@]2(C)[C@@H](O)C(=O)C[C@@H]12,107%,102%,96.1%,85.2%,109%,94.9%,97.4%,95.7%,91.8%,90.8%
Cc1cc(Cl)ccc1Nc1nc(C(F)(F)F)ccc1C(=O)N/N=C/c1ccc(Cl)cc1,-20.6% (active),3.77% (active),4.31% (active),-43.3% (active),9.18% (active),-1.46% (active),-23.1% (active),-21.1% (active),-18.8% (active),-20.1% (active)
CC(=O)c1ccccc1NC(=O)C(C)(c1ccccc1)c1ccccc1,70%,92.7%,108%,81.7%,110%,83.7%,108%,-17.9% (active),77.4%,62%
O=C(CC(C(=O)c1ccccc1)N1CCN(Cc2ccccc2)CC1)c1ccccc1 (stereo not given),104%,120%,99.3%,80%,96.6%,41.8%,73.5%,74.6%,8.48% (active),49.5%
Nc1ccc(Oc2c(F)c(F)c(Oc3ccc(N)cc3)c(F)c2F)cc1,17.5%,105%,103%,63.6%,101%,93.5%,95.6%,111%,78.2%,79.3%
O=C(O)c1ccc2cccnc2c1O,4.77% (active),18.8%,7.06% (active),-5.79% (active),13.2%,7.69% (active),4.24% (active),13.6%,10.3%,11.2%
